Results filed as inconclusive are left out. Where a call stands in place of a potency, no number is given. Active and inactive are the calls of the source. Calls come from the whole dose curve; as a rule, active = well fitted inhibition curve with a large enough effect; inconclusive = small, poorly fitted or top-dose-only effect; inactive = flat fitted curve, though single readings scatter.
Each compound was assayed on DIV14 (assay: qHTS profiling for inhibitors of Plasmodium falciparum proliferation (AID 504749; note: nearly all actives have a fitted effect of over 60% in size)). Conditions: P. falciparum in erythrocytes, SYBR Green DNA, 72 h; series mostly up to 28.7 µM.
Procedure, shortened: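 Quantitative HTS: compounds pinned into medium, infected erythrocytes added (0.3% parasitemia, 2.5% hematocrit), 72 h culture at 37 C under 5% CO2. Saponin/Triton lysis with SYBR Green I, overnight RT, then fluorescence read.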
Potency is the fitted concentration of half-maximal effect.

| Compound | Potency |
| --- | --- |
| CCCCC(=O)OCC(=O)[C@]1(O)Cc2c(O)c3c(c(O)c2[C@H](OC2CC(NC(=O)C(F)(F)F)C(O)C(C)O2)C1)C(=O)c1c(OC)cccc1C3=O (some centres undefined) | 1.69 µM (active) |
| C[C@H]1OC(OC2C(O)[C@@H](O)C(OC3C(O)[C@@H](O)C(O)O[C@@H]3CO)O[C@@H]2CO)[C@H](O)C(O)C1N[C@H]1C=C(CO)[C@@H](O)[C@H](O)C1O (some centres undefined) | inactive |
| CCN(CC)CC(=O)Nc1c(C)cc(C)cc1C | inactive |
| CC(=O)N[C@H]1[C@H](O[C@@H]2c3ccc(c(Cl)c3)Oc3cc4cc(c3O[C@@H]3O[C@H](CO)[C@@H](O)[C@H](O)C3C)Oc3ccc(cc3Cl)C[C@H]3NC(=O)[C@@H](N)c5ccc(O)c(c5)Oc5cc(O)cc(c5)[C@H](NC3=O)C(=O)N[C@H]4C(=O)N[C@H]3C(=O)N[C@@H]2C(=O)N[C@@H](C(=O)O)c2cc(O)cc(O[C@H]4O[C@H](CO)[C@@H](O)C(O)[C@@H]4O)c2-c2cc3ccc2O)O[C@H](CO)[C@@H](O)[C@@H]1O (some centres undefined) | inactive |
| NC(=O)c1ncn(C2OC(CO)C(O)C2O)c1N (centres undefined) | inactive |
| C[C@H]1[C@@H](OC(=O)CCC(=O)O)OC2OC3(C)CC[C@H]4[C@H](C)CC[C@@H]1[C@@]24OO3 (some centres undefined) | 0.0034 µM (active) |
| CC1(Cn2ccnn2)[C@H](C(=O)O)N2C(=O)C[C@H]2S1(=O)=O (some centres undefined) | inactive |
| CN(C)CC/C=C1\c2ccccc2COc2ccc(CC(=O)O)cc21 | inactive |
| OCCN1CC(O)C(O)C(O)C1CO (centres undefined) | inactive |
| COc1cc2c(cc1O)CCN[C@@]21CS[C@H]2c3c(OC(C)=O)c(C)c4c(c3C(COC1=O)N1C2C2c3c(cc(C)c(OC)c3O)CC([C@@H]1O)N2C)OCO4 (some centres undefined) | 0.0004 µM (active) |
| C[n+]1c2cc(N)ccc2cc2ccc(N)cc21 | 0.213 µM (active) |
| O=C(OC[C@@H]1O[C@@](O)(COC(=O)c2cccnc2)[C@H](OC(=O)c2cccnc2)[C@H]1OC(=O)c1cccnc1)c1cccnc1 | inactive |
| O=[N+]([O-])O[C@H]1CO[C@H]2[C@@H]1OC[C@H]2O | inactive |
| COc1cccc(OC)c1C(=O)NC1C(=O)N2C1SC(C)(C)C2C(=O)O (centres undefined) | inactive |
| NC[C@@H]1O[C@H](OC2[C@@H](CO)O[C@@H](OC3[C@H](O)[C@H](N)C[C@H](N)[C@H]3OC3O[C@H](CO)[C@@H](O)[C@H](O)[C@@H]3N)[C@H]2O)C(N)[C@H](O)[C@@H]1O (some centres undefined) | inactive |
| Cc1ccc(S(=O)(=O)NC(=O)NC(C)Cc2ccccc2)cc1 (centres undefined) | inactive |
| OCCOC[C@H]1O[C@H](OCCO)[C@H](OCCO)[C@@H](OCCO)[C@@H]1OCCO (tested in a mixture with another compound) | inactive |

| Compound | Potency |
| --- | --- |
| C[S+](C)CC[C@H](N)C(=O)O | inactive |
| CC[C@@H]1/C=C(\C)C[C@H](C)C[C@H](OC)[C@H]2O[C@@](O)(C(=O)C(=O)N3CCCC[C@H]3C(=O)O[C@H](/C(C)=C/[C@@H]3CC[C@H](Cl)[C@H](OC)C3)[C@H](C)[C@@H](O)CC1=O)[C@H](C)C[C@@H]2OC | inactive |
| CN1[C@@H]2CC[C@@H]1CC(OC(=O)[C@H](CO)c1ccccc1)C2 (some centres undefined) | inactive |
| CC[C@@]1(O)C[C@H](O[C@H]2C[C@@H](N(C)C)[C@@H](O[C@H]3C[C@@H](O)[C@@H](O[C@H]4CCC(=O)[C@@H](C)O4)[C@@H](C)O3)[C@@H](C)O2)c2c(cc3c(c2O)C(=O)c2c(O)cccc2C3=O)[C@H]1C(=O)OC | 0.379 µM (active) |
| CCCCCCCCCCCC(=O)OCC(O)C1OCC(O)C1O (centres undefined) | inactive |
| C/C1=C2/[N-]C(C(CC(N)=O)[C@@]2(C)CCC(=O)NCC(C)OP(=O)([O-])O[C@H]2[C@@H](O)[C@@H](n3cnc4cc(C)c(C)cc43)O[C@@H]2CO)[C@]2(C)N=C(/C(C)=C3N=C(/C=C4N=C1C(CCC(N)=O)C\4(C)C)[C@@H](CCC(N)=O)[C@]\3(C)CC(N)=O)[C@@H](CCC(N)=O)[C@]2(C)CC(N)=O.CC(=O)O.[Co] (some centres undefined) | inactive |
| CC1(C)OC[C@@H]2O[C@@]3(C(=O)O)OC(C)(C)O[C@@H]3[C@@H]2O1 | inactive |
| CCC(C(=O)O)C1OC(C(C)C(O)C(C)C(=O)C(CC)C2OC3(C=CC(O)C4(CCC(C)(C5CCC(O)(CC)C(C)O5)O4)O3)C(C)CC2C)C(C)CC1C (centres undefined) | 0.0953 µM (active) |
| O=C1C(I)=CC(=C(c2cc(I)c(O)c(I)c2)c2ccccc2C(=O)O)C=C1I | inactive |
| NC(=O)NC(CCC(=O)O)C(=O)O (centres undefined) | inactive |
| COC1CC2CCC(C)[C@](O)(O2)C(=O)C(=O)N2CCCCC2C(=O)OC(C(C)CC2CCC(O)C(OC)C2)CC(=O)C(C)/C=C(/C)C(O)C(OC)C(=O)C(C)CC(C)C=CC=C/C=C\1C (some centres undefined) | 1.51 µM (active) |
| CN[C@H](C)CCC=C(C)C | 0.151 µM (active) |
| CC1(C)C2CC[C@]1(C)[C@@H](O)C2 | inactive |
| OCC1O[C@H](Oc2ccc(O)cc2)C(O)C(O)C1O (some centres undefined) | inactive |
| Nc1nc(F)nc2c1ncn2[C@@H]1O[C@H](CO)[C@@H](O)[C@H]1O | inactive |
| CC1OC(OC2CCC3(C)C(CCC4C3CC(O)C3(C)C(C5=CC(=O)OC5)CCC43O)C2)CC(O)C1OC1CC(O)C(OC2CC(O)C(OC3OC(CO)C(O)C(O)C3O)C(C)O2)C(C)O1 (centres undefined) | inactive |
| CC1OC(OCC2OC(Oc3c(-c4ccc(OCCO)c(OCCO)c4)oc4cc(OCCO)cc(O)c4c3=O)C(O)C(O)C2O)[C@@H](O)C(O)C1O (some centres undefined) | inactive |
